Laboratory results as given in the supplement of paper PMC10849652.
Of roughly 7,900 targets only a part is listed; those with a hit were picked by preference. About 0.6% of all pairs of compound and target were hits.

Experiments:
Experiment in all cases: log2 fold change, soluble protein after heating vs DMSO (PISA); higher = thermal stabilisation; K562 cells, 10 uM, 30 min; active = over 0.2 and 3.5 SD of the protein, either way, in both replicates (recomputed)
[1] = compound: C1=CC=C(C=C1)[C@H](COC2=CC3=C(C=C2)NC(=O)N3)NC(=O)C4=CC=CN(C4=O)CC5=CC(=C(C=C5)F)F
Outline: (§1)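 K562 cells at 2×10^6 cells/mL were exposed to 10 μM compound for 30 min, then aliquots were heated for 3 min across 48°C-58°C, pooled, and extracted in PBS containing 0.5% NP-40 at 4°C. The supernatant after 21,000xg for 90 min was taken as soluble protein and measured by TMTpro 16plex LC-MS/MS with channel sums equalised. Thermal stability is reported relative to control samples, with values from duplicates. Fold changes are given on a log2 scale.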

[2] = compound: CC1=C(SC2=C1C(=N[C@H](C3=NN=C(N32)C)CC(=O)N)C4=CC=C(C=C4)Cl)C
Outline: as §1

[3] = compound: CC1=C2C(=CC=C1)N=C(N(C2=O)C3=CC=CC=C3C)CN4C=NC5=C(N=CN=C54)N
Outline: as §1

[4] = compound: Cc1sc2c(c1C)C(c1ccc(Cl)cc1)=N[C@@H](CC(=O)OC(C)(C)C)c1nnc(C)n1-2
Outline: as §1

[5] = compound: c1ccc([C@@H]2C[C@H]2NC2CCNCC2)cc1
Outline: as §1

Measured: log2 fold change

CASP10 isoform 4 (UniProt Q92851)
Sequence of UniProt Q92851 (Q92851 whole entry, looked up): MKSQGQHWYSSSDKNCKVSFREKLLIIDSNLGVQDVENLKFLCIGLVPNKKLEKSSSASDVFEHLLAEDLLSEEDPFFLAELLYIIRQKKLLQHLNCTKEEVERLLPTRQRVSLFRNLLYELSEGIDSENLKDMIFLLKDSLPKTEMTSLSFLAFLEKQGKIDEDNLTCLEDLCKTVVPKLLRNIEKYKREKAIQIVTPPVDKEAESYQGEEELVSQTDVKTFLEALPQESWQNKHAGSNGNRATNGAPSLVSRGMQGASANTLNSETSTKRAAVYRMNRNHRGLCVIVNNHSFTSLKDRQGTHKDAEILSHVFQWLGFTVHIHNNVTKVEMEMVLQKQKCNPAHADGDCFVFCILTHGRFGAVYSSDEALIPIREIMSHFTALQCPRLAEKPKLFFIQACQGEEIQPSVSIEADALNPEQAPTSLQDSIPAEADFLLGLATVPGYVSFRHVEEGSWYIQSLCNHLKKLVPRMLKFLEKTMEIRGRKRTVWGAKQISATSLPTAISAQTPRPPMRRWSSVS
inactive: [1] 0.064 | [2] 0.189 | [3] 0.114 | [4] 0.002 | [5] -0.145

CCND3 (UniProt P30281)
Sequence of UniProt P30281 (P30281 whole entry, looked up): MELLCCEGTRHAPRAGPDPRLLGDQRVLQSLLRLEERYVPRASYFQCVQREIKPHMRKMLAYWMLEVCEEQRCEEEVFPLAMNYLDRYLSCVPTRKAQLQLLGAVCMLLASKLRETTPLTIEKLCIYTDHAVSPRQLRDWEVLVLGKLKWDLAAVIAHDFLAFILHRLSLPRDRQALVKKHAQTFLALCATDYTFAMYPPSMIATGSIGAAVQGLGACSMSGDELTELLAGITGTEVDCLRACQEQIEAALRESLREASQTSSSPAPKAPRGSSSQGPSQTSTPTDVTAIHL
inactive: [1] -0.105 | [2] -0.015 | [3] 0.121 | [4] 0.033 | [5] 0.053

CS (UniProt O75390)
Sequence of UniProt O75390 (O75390 whole entry, looked up): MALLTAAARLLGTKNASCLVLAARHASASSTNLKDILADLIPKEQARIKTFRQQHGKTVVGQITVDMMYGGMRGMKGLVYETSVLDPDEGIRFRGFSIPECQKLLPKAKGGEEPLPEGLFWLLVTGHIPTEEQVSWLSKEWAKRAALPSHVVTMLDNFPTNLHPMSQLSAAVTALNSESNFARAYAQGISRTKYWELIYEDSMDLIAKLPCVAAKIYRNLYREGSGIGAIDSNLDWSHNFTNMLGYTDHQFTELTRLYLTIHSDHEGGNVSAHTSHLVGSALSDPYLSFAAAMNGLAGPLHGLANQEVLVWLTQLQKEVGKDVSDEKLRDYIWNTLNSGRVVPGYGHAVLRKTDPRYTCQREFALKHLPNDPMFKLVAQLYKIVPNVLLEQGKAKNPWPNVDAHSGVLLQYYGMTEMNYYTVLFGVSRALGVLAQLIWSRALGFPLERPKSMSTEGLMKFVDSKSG
inactive: [1] -0.043 | [2] 0.089 | [3] 0.053 | [4] -0.015 | [5] -0.016

CASP3 (UniProt P42574)
Sequence of UniProt P42574 (P42574 whole entry, looked up): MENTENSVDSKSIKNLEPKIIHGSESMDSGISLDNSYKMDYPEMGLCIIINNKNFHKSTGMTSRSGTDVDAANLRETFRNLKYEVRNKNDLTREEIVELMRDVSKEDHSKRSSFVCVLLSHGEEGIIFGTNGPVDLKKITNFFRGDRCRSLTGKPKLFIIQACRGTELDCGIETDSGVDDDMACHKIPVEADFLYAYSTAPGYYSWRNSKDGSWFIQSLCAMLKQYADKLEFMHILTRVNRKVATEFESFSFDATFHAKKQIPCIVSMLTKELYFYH
inactive: [1] 0.018 | [2] 0.004 | [3] -0.005 | [4] -0.055 | [5] 0.003

CLINT1 (UniProt Q14677)
Sequence of UniProt Q14677 (Q14677 whole entry, looked up): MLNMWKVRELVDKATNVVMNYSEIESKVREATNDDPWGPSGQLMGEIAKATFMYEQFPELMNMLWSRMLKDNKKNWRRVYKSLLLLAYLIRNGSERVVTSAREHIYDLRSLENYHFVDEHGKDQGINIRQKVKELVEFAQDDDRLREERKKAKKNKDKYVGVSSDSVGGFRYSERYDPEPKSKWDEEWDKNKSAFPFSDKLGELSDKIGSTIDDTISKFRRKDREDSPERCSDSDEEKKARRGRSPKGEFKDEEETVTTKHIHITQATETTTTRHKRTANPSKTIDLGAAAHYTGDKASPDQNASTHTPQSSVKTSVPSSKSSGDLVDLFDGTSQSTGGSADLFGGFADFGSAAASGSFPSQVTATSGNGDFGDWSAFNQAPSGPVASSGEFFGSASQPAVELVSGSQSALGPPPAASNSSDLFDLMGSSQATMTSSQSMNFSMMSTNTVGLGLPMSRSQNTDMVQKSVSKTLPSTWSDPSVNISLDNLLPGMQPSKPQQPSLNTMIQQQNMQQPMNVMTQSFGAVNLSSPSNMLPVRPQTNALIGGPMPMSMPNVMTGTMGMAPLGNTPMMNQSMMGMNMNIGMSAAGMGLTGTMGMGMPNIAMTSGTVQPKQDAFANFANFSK
inactive: [1] 0.063 | [2] 0.131 | [3] -0.005 | [4] -0.009 | [5] 0.157

CES2 isoform 4 (UniProt O00748)
Sequence of UniProt O00748 (O00748 whole entry, looked up): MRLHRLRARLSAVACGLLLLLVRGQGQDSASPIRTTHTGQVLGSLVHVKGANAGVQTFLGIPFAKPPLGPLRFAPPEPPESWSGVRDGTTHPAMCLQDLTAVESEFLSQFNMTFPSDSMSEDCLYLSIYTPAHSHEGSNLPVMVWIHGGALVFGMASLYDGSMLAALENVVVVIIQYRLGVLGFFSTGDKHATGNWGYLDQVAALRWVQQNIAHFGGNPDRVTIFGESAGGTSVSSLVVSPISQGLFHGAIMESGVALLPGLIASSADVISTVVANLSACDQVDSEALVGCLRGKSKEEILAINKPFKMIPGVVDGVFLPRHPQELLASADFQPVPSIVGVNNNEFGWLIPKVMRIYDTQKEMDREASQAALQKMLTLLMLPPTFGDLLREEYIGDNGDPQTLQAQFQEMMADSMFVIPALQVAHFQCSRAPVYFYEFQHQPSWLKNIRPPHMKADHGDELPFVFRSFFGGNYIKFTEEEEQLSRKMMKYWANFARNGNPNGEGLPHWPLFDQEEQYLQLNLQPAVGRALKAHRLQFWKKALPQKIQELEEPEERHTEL
inactive: [1] 0.041 | [2] -0.069 | [3] 0.061 | [4] 0.118 | [5] -0.141

COX15 (UniProt Q7KZN9)
Sequence of UniProt Q7KZN9 (Q7KZN9 whole entry, looked up): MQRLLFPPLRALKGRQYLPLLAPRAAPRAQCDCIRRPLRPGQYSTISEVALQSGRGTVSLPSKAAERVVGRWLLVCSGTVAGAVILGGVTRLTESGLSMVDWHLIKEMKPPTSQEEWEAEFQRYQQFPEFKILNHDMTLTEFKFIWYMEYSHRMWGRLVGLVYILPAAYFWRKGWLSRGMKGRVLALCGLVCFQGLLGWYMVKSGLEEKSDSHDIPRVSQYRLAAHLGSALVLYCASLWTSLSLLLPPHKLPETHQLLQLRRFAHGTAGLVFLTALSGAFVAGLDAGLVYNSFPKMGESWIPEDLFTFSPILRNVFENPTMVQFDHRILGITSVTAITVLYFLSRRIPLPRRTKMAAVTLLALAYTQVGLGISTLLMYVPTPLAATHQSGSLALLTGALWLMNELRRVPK
inactive: [1] -0.027 | [2] 0.071 | [3] 0.036 | [4] -0.013 | [5] -0.02
